# Bioassay records deposited in PubChem by National Center for Advancing Translational Sciences (NCATS).
# KDM5B inh: Primary screen for KDM5B Histone Demethylases FDH-coupled qHTS. Potency, µM (highest dose often 57.7 µM), hits mostly inhibitors. 220,000 tested, 2.6% active. KDM5B demethylase, FDH-coupled NADH fluorescence (FDH is formaldehyde dehydrogenase). Lysine-specific demethylase 5B (Homo sapiens), Q9UGL1; active means well fitted inhibition curve with a large enough effect; further: 0% is about no effect; nearly all actives have a fitted effect of over 70% in size
#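 Inhibition is measured as reduced NADH fluorescence generation from FDH coupling to formaldehyde release. Truncated KDM5BΔAP at 200 nM final acts on H3K4me3 peptide (12.5 µM in substrate mix) in pH 7.5 HEPES buffer with Tween-20, 30 min, room temperature.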
# The depositor's hits bear a star; i = inactive; + = active, no number. This is one part of a sample in which hits are shown more often than they occur. Potency means the concentration at half of the fitted maximal effect.
SMILES,KDM5B inh
O=C(c1ccccc1)N1CCC2(CC1)C(=O)Nc1ccccc12,i
COc1ccc(CN2CCCC23Cc2ccccc2CNC3=O)c(O)c1 (stereo not given),i
CCOc1ccccc1NC(=O)Nc1ccc2nc(NC(C)=O)sc2c1,i
CCc1ccc(C(=O)COC(=O)Cc2ccc(-c3ccccc3)cc2)cc1,i
CC(C)NC(=O)CSc1nnc(-c2cccnc2)n1C,i
CCO[C@H]1CN(C(=O)CCCOc2ccccc2)C[C@@H]1O,i
COc1ccc(-c2nc(C(=O)NC3CC3)n3ccccc23)cc1,32µM*
CCOc1cc(C(=O)N(c2cc(C)cc(C)c2)C2C=CS(=O)(=O)C2)cc(OCC)c1OCC (stereo not given),i
CCOc1ccccc1NC(=O)c1cc2n(n1)CC(c1ccc(Cl)cc1)OC2 (stereo not given),22µM*
Fc1ccc(-c2ccc3ncc(Nc4cc(F)cc(N5CCOCC5)c4)n3n2)cc1,i
COCCC1(NC(=O)c2ccccc2)CCN(Cc2cn[nH]c2-c2cccs2)CC1,i
O=C(Cc1c(Cl)cccc1Cl)NC(c1cccs1)C1CC1 (stereo not given),i
COCc1cc(C)nc2sc3c(c12)NCN(c1cccc(OC)c1)C3=O,i
O=C(C1CCCN1c1nc2ncccc2o1)N1CCN(c2ncccn2)CC1 (stereo not given),14µM*
Cc1cnn(CC(=O)N[C@@H]2CN(C3CCOCC3)C[C@H]2CN(C)C)c1,i
CC(C)c1ccccc1NC(=O)CN(c1ccccc1F)S(=O)(=O)c1ccccc1,i
Cc1ccc(C)c(S(=O)(=O)N2CCN(CC(=O)NC(=O)NC(C)(C)C)CC2)c1,i
COc1ccc(OC)c([S+](=O)([O-])c2nnn3c2nc(N2CCC(F)CC2)c2ccccc23)c1,50µM*
CC(C)C(Br)C(=O)Nc1ccc(Cl)c(Cl)c1 (stereo not given),i
COCCCNC(=O)c1ccc(Cn2ccn3nc4c(c3c2=O)CCCC4)cc1,i
C/C(=C/C(=O)C(F)(F)F)N1CCN(c2ccccn2)CC1,i
Cc1nc(NC(=O)c2c(F)cccc2Cl)sc1C,i
CN(C)C(=O)c1ccccc1Br,i
COc1cccc(Nc2ncc3c(n2)C(C)(C(=O)NCCN2CCOCC2)CC3)c1 (stereo not given),i
O=C(NC1CCCC1)c1ccc(CSc2nc3ccncc3n2Cc2ccc(F)cc2)cc1,i
SMILES,KDM5B inh
N#CC(C#N)=Cc1cc(-c2ccccc2)n(-c2ccccc2)c1-c1ccccc1,i
O=C1CO[C@H]2CN(Cc3ccncc3)C[C@H]2N1Cc1ccc(F)cc1,35µM*
COc1ccc2c(C)c(-c3nc(C4CCOC4)no3)oc2c1 (stereo not given),32µM*
CN(C)c1cccc(-c2n[nH]c3c2CC(=O)N(CC2CC2)C3)c1,20µM*
CCCn1cc(C(=O)NCC2COc3cc(OC)ccc3C2)c(C)n1 (stereo not given),i
Cc1ccccc1-c1cc(-c2ccc(=O)[nH]c2)c2cncn2c1,35µM*
COc1cc(=O)n2c(c1C(=O)Nc1cccc3c1CCCC3)CCCC2,i
CN1CCC(N[C@H]2C[C@@H](Cc3cc(CN(C)Cc4ccccc4)on3)C2(C)C)CC1,i
CN(CCOc1ccc(Br)cc1)C(=O)c1cc(=O)[nH]c2ccccc12,i
COC(=O)c1ccc(NC(=O)COC(=O)c2oc3ccccc3c2C)cc1,i
Cc1ccc(Cl)cc1N1CCN(C(=O)CN2CC3CC(C2)[C@H]2CCCC(=O)N2C3)CC1 (stereo not given in full),i
CN1CCC([C@@H]2CN(C(=O)c3ccccc3Cl)C[C@H]2C(N)=O)CC1,i
c1ccc([C@@H]2CNC[C@H]2COc2cccnc2)nc1,i
CCn1c(CO)nnc1C1CC(NC(=O)c2nnc3nc(C)ccn23)C1 (stereo not given),i
c1ccc(-c2nnc(CSc3nc(C4CC4)n(-c4ccccc4)n3)o2)cc1,i
O=C(O)C1Cc2nc[nH]c2CN1C(=O)CCc1cn2ccccc2n1 (stereo not given),11µM*
NS(=O)(=O)c1ccsc1C(=O)N1CCCC2(CCNCC2)CC1,i
Cc1ccc(C2=NC3(CCN(C(=O)c4cccc(N(C)C)c4)CC3)ON2)cc1,i
COc1ccccc1Cn1c(-c2ccc(Cl)cc2)nc(C)c(CCO)c1=O,i
COc1cc(-c2onc(C)c2C(=O)NCCC(c2ccccc2)c2ccccc2)cc(OC)c1OC,28µM*
O=C(Nc1ccc(C2(C(=O)NCC3CC3)CCCCC2)cc1)C1CC1,i
Cc1ccc(C)c(-c2cc(C(=O)O)c3cccc(C)c3n2)c1,i
COc1ccc(-c2cc3c(ccn3C)c(C(=O)NCc3c(C)cc(C)[nH]c3=O)n2)cc1,i
O=C(Nc1ccccc1Br)N1CCN(S(=O)(=O)c2ccccc2)CC1,i
Cc1cnn(CCC(=O)N[C@@H]2CN(Cc3cccnc3)C[C@H]2CN(C)C)c1,i
CCOc1ccc(NC(=O)CN2CCN(CC(=O)Nc3ccc(N(C)C)cc3)CC2)cc1,i
